Values joined by “and” are separate entries in the source; they are usually repeats but may differ in a detail not shown here. Equal values may be shown once. ± gives the standard deviation of the averaged measurements.
Key:
DLD1 [1] = test: cell viability (CellTiter-Glo) relative to plate median (fraction of plate median); higher = more viable cells; settings: 10 µM, treatment time 24 h
Procedure, shortened: (§1)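 Each value averages two independent replicates in which the well signal was normalised to the plate median (webcellHTS2, additive, without log transformation). The signal was firefly luciferase or CellTiterGlo luminescence, read on parallel plates with a Tecan F500. The cells were colorectal cancer lines with stable lentiviral TCF/Wnt firefly luciferase reporters in 384-well plates, dosed 24 h after seeding with kinase inhibitor library compounds at a final 10 µM for 24 h.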

HCT116 [2] = test: as above; settings: 10 µM; treatment time 24 h; reporter: TCF4/Wnt
Procedure, shortened: as §1

SW480 [3] = test: as above; settings: 10 µM; treatment time 24 h; reporter: 7TFP
Procedure, shortened: as §1

DLD1 [4] = test: TCF/Wnt firefly luciferase reporter signal relative to plate median (fraction of plate median); higher = higher Wnt reporter signal; settings: 10 µM, treatment time 24 h
Procedure, shortened: as §1

HCT116 [5] = test: as above; settings: 10 µM; treatment time 24 h; reporter: TCF4/Wnt
Procedure, shortened: as §1

SW480 [6] = test: as above; settings: 10 µM; treatment time 24 h; reporter: 7TFP
Procedure, shortened: as §1

Structure (SMILES)	cell viability (DLD1 [1]; reporter: 7TFP)	cell viability (DLD1 [1]; reporter: TCF4/Wnt)	cell viability (HCT116 [2])	cell viability (SW480 [3])	TCF/Wnt firefly luciferase reporter signal (DLD1 [4]; reporter: 7TFP)	TCF/Wnt firefly luciferase reporter signal (DLD1 [4]; reporter: TCF4/Wnt)	TCF/Wnt firefly luciferase reporter signal (HCT116 [5])	TCF/Wnt firefly luciferase reporter signal (SW480 [6])
CC(C)(C)c1cc(NC(=O)Nc2ccc(-c3cn4c(n3)sc3cc(OCCN5CCOCC5)ccc34)cc2)no1 [Quizartinib (AC220)]	0.994 ± 0.19	0.989 ± 0.086	1.15 ± 0.11	1.095 ± 0.0071	0.789 ± 0.4	1.04 ± 0.014	1.22 ± 0.18	1.26 ± 0.021
Nc1ncnc2c1c(-c1cccc(OCc3ccccc3)c1)cn2C1CC(CN2CCCC2)C1 (stereo unspecified)	0.77 ± 0.15	0.809 ± 0.088	0.67 ± 0.095	0.952 ± 0.15	0.627 ± 0.15	0.755 ± 0.047	0.75 ± 0.29	0.895 ± 0.33
C=CC(=O)N1CCC[C@@H](n2nc(-c3ccc(Oc4ccccc4)cc3)c3c(N)ncnc32)C1	1.05 ± 0.077	1.115 ± 0.0071	1.36 ± 0.085	1.16 ± 0.064	0.557 ± 0.17	0.881 ± 0.35	1.33 ± 0.14	1.11 ± 0.042
CC(=O)Nc1cccc(-n2c(=O)n(C3CC3)c(=O)c3c(Nc4ccc(I)cc4F)n(C)c(=O)c(C)c32)c1	1.33 ± 0.057	1.29 ± 0.13	0.9995 ± 0.00071	1.19 ± 0.042	1.09 ± 0.52	1.39 ± 0.54	1.32 ± 0.58	2.02 ± 0.042
Cc1[nH]nc2ccc(-c3cncc(OC[C@@H](N)Cc4ccccc4)c3)cc12	1.02 ± 0.18	1.17 ± 0.05	0.755 ± 0.036	1.19 ± 0.099	0.51 ± 0.029	0.189 ± 0.021	0.196 ± 0.047	0.822 ± 0.042
Cn1cnc2c(F)c(Nc3ccc(Br)cc3Cl)c(C(=O)NOCCO)cc21 [AZD6244 (Selumetinib)]	1.11 ± 0.042	1.08 ± 0.035	0.914 ± 0.066	1.125 ± 0.0071	1.45 ± 0.021	1.42 ± 0.16	0.99 ± 0.52	1.34 ± 0.72
COc1cc(Nc2ncc(F)c(Nc3ccc4c(n3)NC(=O)C(C)(C)O4)n2)cc(OC)c1OC [R406(free base)]	1.2 ± 0.18	0.99 ± 0.085	1.2 ± 0.05	0.968 ± 0.037	1.26 ± 0.028	1.16 ± 0.13	1.38 ± 0.37	1.29 ± 0.042
Cc1nc(Nc2ncc(C(=O)Nc3c(C)cccc3Cl)s2)cc(N2CCN(CCO)CC2)n1	0.774 ± 0.11	0.898 ± 0.13	1.01 ± 0.035	1.06 ± 0.071	0.54 ± 0.063	0.487 ± 0.031	0.706 ± 0.078	0.615 ± 0.07
CCn1cc(-c2ccnc3[nH]c(-c4cccc(CN(C)C)c4)cc23)c(-c2ccc(NC(=O)N(C)C)cc2)n1	0.994 ± 0.11	0.9965 ± 0.0021	0.913 ± 0.05	1.07 ± 0.099	1.01 ± 0.11	1.05 ± 0.081	1.71 ± 0.028	1.02 ± 0.16
C[S+]([O-])c1ccc(-c2nc(-c3ccc(F)cc3)c(-c3ccncc3)[nH]2)cc1 (stereo unspecified)	0.99 ± 0.099	1.02 ± 0.028	1.11 ± 0.035	0.913 ± 0.0099	0.82 ± 0.16	0.884 ± 0.22	1.26 ± 0.38	0.935 ± 0.064
CCS(=O)(=O)N1CC(CC#N)(n2cc(-c3ncnc4[nH]ccc34)cn2)C1	1.025 ± 0.0071	1.02 ± 0.021	1.22 ± 0.092	0.943 ± 0.0014	1.09 ± 0.16	0.764 ± 0.18	0.974 ± 0.11	0.985 ± 0.021
Cc1[nH]c(/C=C2\C(=O)Nc3ccc(S(=O)(=O)Cc4c(Cl)cccc4Cl)cc32)c(C)c1C(=O)N1CCC[C@@H]1CN1CCCC1	0.691 ± 0.27	0.648 ± 0.43	0.826 ± 0.33	0.798 ± 0.34	0.7 ± 0.36	0.868 ± 0.16	0.7 ± 0.88	1.21 ± 0.028
O=C1NC(=O)/C(=C/c2ccc3c(c2)OC(F)(F)O3)S1	1.285 ± 0.0071	1.09 ± 0.021	1.15 ± 0.13	0.882 ± 0.034	0.944 ± 0.35	1.06 ± 0.24	1.18 ± 0.22	1.03 ± 0.21
CN(c1ncccc1CNc1nc(Nc2ccc3c(c2)CC(=O)N3)ncc1C(F)(F)F)S(C)(=O)=O	0.974 ± 0.19	1.06 ± 0.071	0.698 ± 0.21	1.19 ± 0.11	0.732 ± 0.28	1.66 ± 0.33	0.2 ± 0.037	0.9115 ± 0.0064
CO[C@H]1C[C@@H]2CC[C@@H](C)[C@@](O)(O2)C(=O)C(=O)N2CCCC[C@H]2C(=O)O[C@H]([C@H](C)C[C@@H]2CC[C@@H](O)[C@H](OC)C2)CC(=O)[C@H](C)/C=C(\C)[C@@H](O)[C@@H](OC)C(=O)[C@H](C)C[C@H](C)/C=C/C=C/C=C/1C [Rapamycin (Sirolimus)]	1.07 ± 0.1	0.904 ± 0.15	0.95 ± 0.017	1.24 ± 0.014	1.07 ± 0.071	1.09 ± 0.26	1.38 ± 0.42	1.65 ± 0.11
NC(=O)Nc1sc(-c2ccc(F)cc2)cc1C(N)=O	0.951 ± 0.033	0.93 ± 0.075	1.1 ± 0.085	1.1 ± 0.014	0.669 ± 0.03	1.16 ± 0.18	1.39 ± 0.2	1.38 ± 0.057

Structure (SMILES)	cell viability (DLD1 [1]; reporter: 7TFP)	cell viability (DLD1 [1]; reporter: TCF4/Wnt)	cell viability (HCT116 [2])	cell viability (SW480 [3])	TCF/Wnt firefly luciferase reporter signal (DLD1 [4]; reporter: 7TFP)	TCF/Wnt firefly luciferase reporter signal (DLD1 [4]; reporter: TCF4/Wnt)	TCF/Wnt firefly luciferase reporter signal (HCT116 [5])	TCF/Wnt firefly luciferase reporter signal (SW480 [6])
Cc1ccc(NC(=O)c2cccc(C(C)(C)C#N)c2)cc1Nc1ccc2ncn(C)c(=O)c2c1	1.21 ± 0.05	1.08	0.955 ± 0.044	1.18 ± 0.028	1.04 ± 0.33	0.843 ± 0.048	1.2 ± 0.3	1.43 ± 0.12
O=C1NCCc2[nH]c(-c3ccncc3)cc21	1.03 ± 0.14	1.03 ± 0.054	0.665 ± 0.14	1.24 ± 0.11	0.612 ± 0.054	0.44 ± 0.11	0.222 ± 0.0085	0.829 ± 0.023
O=C1NC(=O)/C(=C/c2ccc3nccc(-c4ccncc4)c3c2)S1	0.973 ± 0.038	1.07 ± 0.071	0.597 ± 0.061	1.02 ± 0.13	0.312 ± 0.018	0.564 ± 0.29	0.417 ± 0.25	0.572 ± 0.07
Oc1c2ccccc2c2c3c(cccc13)N=N2	1.06 ± 0.099	1.01 ± 0.016	1.12 ± 0.021	0.931 ± 0.016	1.07 ± 0.14	1.18 ± 0.014	1.34 ± 0.23	1.06 ± 0.021
CNC(=O)c1ccccc1Sc1ccc2c(/C=C/c3ccccn3)n[nH]c2c1 [Axitinib]	0.9855 ± 0.0021	1 ± 0.052	0.965 ± 0.0028	0.906 ± 0.051	1.7 ± 0.057	1.97 ± 0.33	1.53 ± 0.89	1.36 ± 0.92
CC(=O)NCC(=O)N1[C@@H]2CC[C@H]1c1ccc(Nc3ncc(C(F)(F)F)c(NC4CCC4)n3)cc12	0.907 ± 0.028	1.04 ± 0.08	0.256 ± 0.13	0.877 ± 0.071	0.742 ± 0.09	1.24 ± 0.092	0.149 ± 0.0021	1.21 ± 0.11
OCCn1cc(-c2cnc3nnn(Cc4ccc5ncccc5c4)c3n2)cn1	1.16 ± 0.035	1.01 ± 0.071	1.09 ± 0.028	0.905 ± 0.029	1.1 ± 0.11	1.07 ± 0.13	1.25 ± 0.028	1.05 ± 0.042
Cc1nc(NC(=O)N2CCC[C@H]2C(N)=O)sc1-c1ccnc(C(C)(C)C(F)(F)F)c1	0.977 ± 0.047	0.996 ± 0.034	0.938 ± 0.1	1.09 ± 0.028	0.558 ± 0.062	0.711 ± 0.13	0.985 ± 0.13	0.791 ± 0.024
COc1ccc2c(Oc3ccc(NC(=O)c4c(C)n(CC(C)(C)O)n(-c5ccccc5)c4=O)nc3)ccnc2c1	1.15 ± 0.19	1.01 ± 0.016	1.12	0.921 ± 0.08	0.92 ± 0.35	0.99 ± 0.057	1.22 ± 0.078	1.05 ± 0.078
CS(=O)(=O)N1CCN(Cc2cc3nc(-c4cccc5[nH]ncc45)nc(N4CCOCC4)c3s2)CC1	0.998 ± 0.19	1.03 ± 0.05	1.08 ± 0.021	1 ± 0.035	0.93 ± 0.14	0.947 ± 0.16	1.16 ± 0.057	1.04 ± 0.075
Cc1cc(C(=O)NOCCO)c(Nc2ccc(I)cc2F)n(C)c1=O	1.19 ± 0.042	1.15 ± 0.042	0.889 ± 0.075	1.105 ± 0.0071	1.635 ± 0.0071	1.58 ± 0.25	1.17 ± 0.13	1.89 ± 0.22
Cc1cnc(NC(=O)Nc2cc(Br)c(C)cc2OC[C@@H]2CNCCO2)cn1	0.833 ± 0.16	0.983 ± 0.096	0.805 ± 0.16	1.02 ± 0.089	1.06 ± 0.057	1.12 ± 0.028	0.894 ± 0.35	0.938 ± 0.012
C[C@@H]1CCN(C(=O)CC#N)C[C@@H]1N(C)c1ncnc2[nH]ccc12	1.02 and 1.09	1.07 and 1.1	1.21 and 1.14	0.9 and 0.972	1.06 and 1.04	0.874 and 0.875	1.18 and 1.36	0.736 and 0.979
COc1cc(OC)c(/C=C/S(=O)(=O)Cc2ccc(OC)c(NCC(=O)O)c2)c(OC)c1	0.988 ± 0.074	1.01 ± 0.025	0.631 ± 0.14	1.04	0.726 ± 0.011	0.772 ± 0.0014	0.198 ± 0.013	0.694 ± 0.069
CN(C)C1CCN(C(=O)c2ccc(NC(=O)Nc3ccc(-c4nc(N5CCOCC5)nc(N5CCOCC5)n4)cc3)cc2)CC1	1.1 ± 0.17	1.05 ± 0.081	0.649 ± 0.051	1.17 ± 0.05	0.947 ± 0.076	0.933 ± 0.073	0.611 ± 0.23	0.958 ± 0.1
NC(=O)c1ccc(-c2nc(-c3ccccn3)c(-c3ccc4c(c3)OCO4)[nH]2)cc1	0.936 ± 0.16	0.968 ± 0.014	1.09 ± 0.035	0.829 ± 0.037	0.99 ± 0.043	1.2 ± 0.085	1.21 ± 0.085	0.944 ± 0.15
